Reference: PubChem BioAssay (NCATS)
Inconclusive results are not listed. Active and inactive are the calls of the source. Calls follow the shape of the dose curve; as a rule, active = well fitted inhibition curve with a large enough effect; inconclusive = small, poorly fitted or top-dose-only effect; inactive = flat fitted curve, though single readings scatter.

Experiments:
Test in all cases: qHTS profiling for inhibitors of Plasmodium falciparum proliferation (AID 504749); also: nearly all actives have a fitted effect of over 60% in size
Conditions in all cases: P. falciparum in erythrocytes, SYBR Green DNA, 72 h; series mostly up to 28.7 µM
CP315 = test system: CP315
Summary of the method: (§1)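 Fluorescence of SYBR Green-bound parasite DNA, read at 485/535 nm, served as the growth measure. Infected erythrocytes were cultured with compound 72 h; artemisinin (0.29 uM) and DMSO wells defined the normalization range.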

CP325 = test system: CP325
Summary of the method: as §1

CP329 = test system: CP329
Summary of the method: as §1

CP335 = test system: CP335
Summary of the method: as §1

DFO2036 = test system: DFO2036
Summary of the method: as §1

DIV14 = test system: DIV14
Summary of the method: as §1

DIV17 = test system: DIV17
Summary of the method: as §1

DIV30 = test system: DIV30
Summary of the method: as §1

Dd2 = test system: Dd2
Summary of the method: as §1

ECU = test system: ECU
Summary of the method: as §1

Measured: Potency
Potency is read from the fitted curve at half-maximal effect.

CN1C(C(=O)Nc2ccccn2)C(=O)c2sc(Cl)cc2S1(=O)=O (stereo unspecified)
inactive: CP315 | CP325 | CP329 | CP335 | DFO2036 | DIV14 | DIV17 | DIV30 | Dd2 | ECU

CC(C)(C)c1ccc2c(S(=O)(=O)O)c(C(C)(C)C)ccc2c1
inactive: CP315 | CP325 | CP329 | CP335 | DFO2036 | DIV14 | DIV17 | DIV30 | Dd2 | ECU

CN(C)C(=O)CCSC(SCCC(=O)O)c1cccc(/C=C/c2ccc3ccc(Cl)cc3n2)c1 (stereo unspecified)
inactive: CP315 | CP325 | CP329

CN1C(=O)C[C@@H](C(=O)N[C@@H](Cc2cnc[nH]2)C(=O)N2CCC[C@H]2C(N)=O)NC1=O
inactive: CP315 | CP325 | CP329 | CP335 | DFO2036 | DIV14 | DIV17 | DIV30 | Dd2 | ECU

CCc1ncnc2cc(OC)c(OC)cc12
inactive: CP315 | CP325 | CP329 | CP335 | DFO2036 | DIV14 | DIV17 | DIV30 | Dd2 | ECU

[O]=[Bi][O]C(=O)[O][Bi]=[O]
inactive: CP315 | CP325 | CP329 | CP335 | DFO2036 | DIV14 | DIV17 | DIV30 | Dd2 | ECU

CC(C)CCCC(C)NC(C)C (stereo unspecified)
inactive: CP315 | CP325 | CP329 | CP335 | DFO2036 | DIV14 | DIV17 | DIV30 | Dd2 | ECU

Cn1c(O)c(N=NC(N)=S)c2ccccc21
inactive: CP315 | CP325 | CP329

CO
inactive: CP315 | CP325 | CP329 | CP335 | DFO2036 | DIV14 | DIV17 | DIV30 | Dd2 | ECU

Nc1ncnc2c1ncn2[C@H]1CC[C@@H](CO)O1
inactive: CP315 | CP325 | CP329 | CP335 | DFO2036 | DIV14 | DIV17 | DIV30 | Dd2 | ECU

O=C(O)[C@H]1C(=CCO)O[C@H]2CC(=O)N12
inactive: CP315 | CP325 | CP329 | CP335 | DFO2036 | DIV14 | DIV17 | DIV30 | Dd2 | ECU

O=C1c2ccccc2C(=O)C1c1ccc(Cl)cc1
inactive: CP315 | CP325 | CP329 | CP335 | DFO2036 | DIV14 | DIV17 | DIV30 | Dd2

C(=C\c1ccncc1)/c1ccccc1
inactive: CP315 | CP325 | CP329 | CP335 | DFO2036 | DIV14 | DIV17 | DIV30 | Dd2

CC(C)(COP(=O)(O)OP(=O)(O)OC[C@H]1O[C@@H](n2cnc3c(N)ncnc32)[C@H](O)[C@@H]1OP(=O)(O)O)C(O)C(=O)NCCC(=O)NCCS (stereo partly specified)
inactive: CP315 | CP325 | CP329 | CP335 | DFO2036 | DIV14 | DIV17 | DIV30 | Dd2 | ECU

O=C(NCCNCC(O)COc1ccc(O)cc1)N1CCOCC1 (stereo unspecified)
inactive: CP315 | CP325 | CP329 | CP335 | DFO2036 | DIV14 | DIV17 | DIV30 | Dd2 | ECU

CCN(CC)CCOC(=O)c1cccnc1
inactive: CP315 | CP325 | CP329 | CP335 | DFO2036 | DIV14 | DIV17 | DIV30 | Dd2 | ECU

c1ccc2c(c1)OCC(CN1CCCCC1)O2 (stereo unspecified)
inactive: CP315 | CP325 | CP329 | CP335 | DFO2036 | DIV14 | DIV17 | DIV30 | Dd2 | ECU

CNC(=O)OCc1cccc(COC(=O)NC)n1
inactive: CP315 | CP325 | CP329 | CP335 | DFO2036 | DIV14 | DIV17 | DIV30 | Dd2 | ECU

CC(C)c1nc(N(C)S(C)(=O)=O)nc(-c2ccc(F)cc2)c1/C=C/C(O)CC(O)CC(=O)O (stereo unspecified)
inactive: CP315 | CP325 | CP329 | CP335 | DFO2036 | DIV14 | DIV17 | DIV30 | Dd2 | ECU

CC(C)CCCCCCc1ccc(O)cc1
inactive: CP315 | CP325 | CP329 | CP335 | DFO2036 | DIV14 | DIV17 | DIV30 | Dd2

C=CCCCCCCCCC(=O)OC
inactive: CP315 | CP325 | CP329 | CP335 | DFO2036 | DIV14 | DIV17 | DIV30 | Dd2 | ECU

NC(=S)N=Nc1ccc(NN=C(N)N)cc1
active: CP315 8.49 µM | CP325 10.7 µM | CP329 7.57 µM | CP335 8.49 µM | DFO2036 5.01 µM | DIV14 6.01 µM | DIV17 7.57 µM | DIV30 9.53 µM | Dd2 2.51 µM

CC1C(=O)CC2C3(C)CCC2(C(C)C(=O)O)C(=O)C13 (stereo unspecified)
inactive: CP315 | CP325 | CP329 | CP335 | DFO2036 | DIV14 | DIV17 | DIV30 | Dd2 | ECU

CCCCC[C@H](O)/C=C/[C@@H]1[C@H]2C/C(=C/CCCC(=O)O)O[C@H]2C[C@H]1O
inactive: CP315 | CP325 | CP329 | CP335 | DFO2036 | DIV14 | DIV17 | DIV30 | Dd2 | ECU

NCC(O)CC(=O)O (stereo unspecified)
inactive: CP315 | CP325 | CP329 | CP335 | DFO2036 | DIV14 | DIV17 | DIV30 | Dd2 | ECU

Cc1cccc(Nc2ncccc2C(=O)O)c1C
inactive: CP315 | CP325 | CP329 | CP335 | DFO2036 | DIV14 | DIV17 | DIV30 | Dd2 | ECU

Cc1ncc(C[n+]2csc(CCOP(=O)(O)OP(=O)(O)O)c2C)c(N)n1
inactive: CP315 | CP325 | CP329 | CP335 | DFO2036 | DIV14 | DIV17 | DIV30 | Dd2 | ECU

CCOc1ccc(S(=O)(=O)O)c2cccnc12
inactive: CP315 | CP325 | CP329 | CP335 | DFO2036 | DIV14 | DIV17 | DIV30 | Dd2 | ECU

CC(=O)Nc1c(I)c(C(=O)O)c(I)c(N(C)C(C)=O)c1I
inactive: CP315 | CP325 | CP329 | CP335 | DFO2036 | DIV14 | DIV17 | DIV30 | Dd2

O=C(O)C1=C(CSc2nnnn2CS(=O)(=O)O)CS[C@@H]2[C@H](NC(=O)[C@H](O)c3ccccc3)C(=O)N12
inactive: CP315 | CP325 | CP329 | CP335 | DFO2036 | DIV14 | DIV17 | DIV30 | Dd2 | ECU

COc1ccc(C(=O)CCC(=O)O)c2ccccc12
inactive: CP315 | CP325 | CP329 | CP335 | DFO2036 | DIV14 | DIV17 | DIV30 | Dd2 | ECU

CC/C=C\C/C=C\C/C=C\C/C=C\C/C=C\C/C=C\CCC(=O)O
inactive: CP315 | CP325 | CP329 | CP335 | DFO2036 | DIV14 | DIV17 | DIV30 | Dd2

CNC(=O)[C@H](Cc1c[nH]c2ccccc12)NC(=O)[C@@H](CC(=O)NO)CC(C)C
inactive: CP315

CN1c2c(nc(N)[nH]c2=O)NCC1CNc1ccc(C(=O)NC(CCC(=O)O)C(=O)O)cc1 (stereo unspecified)
inactive: CP315 | CP325 | CP329 | CP335 | DFO2036 | DIV14 | DIV17 | DIV30 | Dd2 | ECU

Cc1ccc(S(=O)(=O)NCl)cc1
inactive: CP315 | CP325 | CP329 | CP335 | DFO2036 | DIV14 | DIV17 | DIV30 | Dd2 | ECU

CC(C)[C@H](N)C(=O)OCC(CO)OCn1cnc2c(=O)[nH]c(N)nc21 (stereo partly specified)
inactive: CP315 | CP325 | CP329 | CP335 | DFO2036 | DIV14 | DIV17 | DIV30 | Dd2 | ECU

OCC(O)CO
inactive: CP315 | CP325 | CP329 | CP335 | DFO2036 | DIV14 | DIV17 | DIV30 | Dd2 | ECU

COc1cc(S(C)=O)ccc1-c1nc2ncccc2[nH]1 (stereo unspecified)
inactive: CP315 | CP325 | CP329 | CP335 | DFO2036 | DIV14 | DIV17 | DIV30 | Dd2 | ECU

CCOC(=O)c1cc(-c2ccccc2)nc2ccc(C)cc12
inactive: CP315 | CP325 | CP329 | CP335 | DFO2036 | DIV14 | DIV17 | DIV30 | Dd2 | ECU

Nc1ncnc2c1ncn2CCOCP(=O)(O)O
inactive: CP315 | CP325 | CP329 | CP335 | DFO2036 | DIV14 | DIV17 | DIV30 | Dd2 | ECU

COc1cc(C)c(/C=C/C(C)=C/C=C/C(C)=C/C(=O)O)c(C)c1C
inactive: CP315 | CP325 | CP329 | CP335 | DFO2036 | DIV14 | DIV17 | DIV30 | Dd2 | ECU

CC(=O)Nc1ccc(OC(C)=O)cc1
inactive: CP315 | CP325 | CP329 | CP335 | DFO2036 | DIV14 | DIV17 | DIV30 | Dd2 | ECU

CC1CC(O)CC(C)(C)C1 (stereo unspecified)
inactive: CP315 | CP325 | CP329 | CP335 | DFO2036 | DIV14 | DIV17 | DIV30 | Dd2 | ECU

CN1CCC(OC(=O)C(Oc2ccc(Cl)cc2)Oc2ccc(Cl)cc2)CC1
inactive: CP315 | CP325 | CP329 | CP335 | DFO2036 | DIV14 | DIV17 | DIV30 | Dd2 | ECU

COc1ccc(/C=C/C(=O)OCCC(C)C)cc1
inactive: CP315 | CP325 | CP329 | CP335 | DFO2036 | DIV14 | DIV17 | DIV30 | Dd2 | ECU

CC(=O)N[C@@H]1C(O[C@H]2O[C@H](C(=O)O)C(O)[C@H](O)[C@H]2O)[C@H](O)[C@@H](CO)O[C@H]1O[C@@H]1C(C(=O)O)O[C@@H](O[C@H]2[C@H](O)[C@@H](CO)OC(O)[C@@H]2NC(C)=O)[C@H](O)[C@H]1O (stereo partly specified)
inactive: CP315 | CP325 | CP329 | CP335 | DFO2036 | DIV14 | DIV17 | DIV30 | Dd2 | ECU

CC(C)CCC[C@@H](C)[C@H]1CC[C@H]2[C@@H]3CC[C@@H]4C[C@H](O)CC[C@]4(C)[C@H]3CC[C@]12C
inactive: CP315 | CP325 | CP329 | CP335 | DFO2036 | DIV14 | DIV17 | DIV30 | Dd2 | ECU

Cc1c(Cl)cccc1Nc1ncccc1C(=O)O
inactive: CP315 | CP325 | CP329 | CP335 | DFO2036 | DIV14 | DIV17 | DIV30 | Dd2 | ECU
